Data on eleven molecules can be found in PubChem BioAssay.

The target of this test is Concanavalin-A (Canavalia ensiformis) (UniProt P02866). The experiment in a line: ConA small-molecule binders, primary screen, artefact control for SMM control protein annotation, biochemical, small-molecule microarray, Alexa647 label, 635 nm (AID 1127).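 Further: z combines 667 nm emission intensity with signal-to-noise across three replicate slides.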 Particulars: ConA-A647 binding fluorescence, higher = more signal.
Chain of Concanavalin-A (Canavalia ensiformis) (P02866 whole entry, looked up): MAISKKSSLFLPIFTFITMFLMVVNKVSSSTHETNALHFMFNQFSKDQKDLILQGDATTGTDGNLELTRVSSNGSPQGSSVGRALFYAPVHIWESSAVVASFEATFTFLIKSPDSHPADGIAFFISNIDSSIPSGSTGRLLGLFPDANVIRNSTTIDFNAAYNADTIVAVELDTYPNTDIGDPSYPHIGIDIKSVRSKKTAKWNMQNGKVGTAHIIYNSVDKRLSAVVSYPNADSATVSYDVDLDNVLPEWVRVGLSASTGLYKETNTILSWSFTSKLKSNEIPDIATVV
Turning to `CC(C)N1C(=O)c2ccccc2[C@](C)(C(=O)NCCCN(C)C)[C@@H]1c1ccc(CO)cc1`, the composite z-score is -1.41.
In turn, `O=C1C2C=CC(C(O)c3ccc(-c4ccccc4)s3)N(Nc3ccccc3F)C2C(=O)N1c1ccccc1` (stereo unspecified) displayed a composite z-score of 1.12.
`CN1C(=O)C2C(C1=O)C1C=C(c3ccc(CO)cc3)C2C(C2CC2)N1Cc1sc2ccccc2c1Cl` (stereo unspecified) yielded a composite z-score of 1.21.
Turning to `CO[C@H]1O[C@H](CO)[C@@H](OC(=O)Nc2ccc3c(c2)OCO3)[C@H](OC(=O)Nc2ccc3c(c2)OCO3)[C@H]1OC(=O)Nc1ccc2c(c1)OCO2`, the composite z-score stood at 1.07.
In turn, `C=CC[C@]1(C(=O)NCCN2CCOCC2)N=C(c2ccc(OCCCO)cc2)O[C@H]1c1ccccc1N=[N+]=[N-]` came in with a composite z-score of 0.563.
The molecule `C=CCNC(=O)[C@@H]1[C@H]2C(=O)O[C@H](c3ccccc3)[C@H](c3ccccc3)N2[C@H](c2ccccc2OCCO)[C@@]12C(=O)N(C(=O)OCCOC)c1ccc(C#CCC(C(=O)OC)C(=O)OC)cc12` gave a composite z-score of 1.15.
In turn, `CC(C)[C@H]1COC(=O)N1C(=O)[C@H]1[C@@H](c2ccccc2)N(c2ccccc2)O[C@@H]1C` gave a composite z-score of 0.609.
The value for `O=C1O[C@@H](c2ccccc2)[C@@H](c2ccccc2)N2[C@@H](c3ccc(O)cc3)[C@]3(C(=O)Nc4ccc(C#CCCO)cc43)[C@@H](C(=O)O)[C@H]12` was 1.03; that for `Cc1ccc(S[C@]2(C(=O)NCCCN(C)C)CC(=O)N(C(C)C)[C@@H]2c2ccc(CO)cc2I)cc1` was 0.257.
For the molecule `Cc1ccc(N2C(=O)c3ccccc3[C@](C)(C(=O)NCCN3CCOCC3)[C@@H]2c2ccc(CO)cc2)nc1`, the composite z-score was -0.828.
As for `COC(=O)C(CC#Cc1ccc2c(c1)[C@]1(C(=O)N2)[C@H](C(=O)N2CCCCCCC2)[C@H]2C(=O)O[C@H](c3ccccc3)[C@H](c3ccccc3)N2[C@@H]1c1ccccc1OCCO)C(=O)OC`, the figure is 0.916.
